The whole screen tested about 310,000 compounds, of which about 2,200 (0.71%) showed an effect of 50% or more. The effect is printed as a negative number. The full list was thinned out, with strong results kept by preference.
What follows are molecules tested against human ether-à-go-go-related gene (hERG) potassium channel (human, UniProt Q12809) (assay: primary screen, population patch clamp on CHO cells stably expressing hERG; higher = less effect of the substance).
Sequence of human ether-à-go-go-related gene (hERG) potassium channel (Q12809 whole entry, looked up): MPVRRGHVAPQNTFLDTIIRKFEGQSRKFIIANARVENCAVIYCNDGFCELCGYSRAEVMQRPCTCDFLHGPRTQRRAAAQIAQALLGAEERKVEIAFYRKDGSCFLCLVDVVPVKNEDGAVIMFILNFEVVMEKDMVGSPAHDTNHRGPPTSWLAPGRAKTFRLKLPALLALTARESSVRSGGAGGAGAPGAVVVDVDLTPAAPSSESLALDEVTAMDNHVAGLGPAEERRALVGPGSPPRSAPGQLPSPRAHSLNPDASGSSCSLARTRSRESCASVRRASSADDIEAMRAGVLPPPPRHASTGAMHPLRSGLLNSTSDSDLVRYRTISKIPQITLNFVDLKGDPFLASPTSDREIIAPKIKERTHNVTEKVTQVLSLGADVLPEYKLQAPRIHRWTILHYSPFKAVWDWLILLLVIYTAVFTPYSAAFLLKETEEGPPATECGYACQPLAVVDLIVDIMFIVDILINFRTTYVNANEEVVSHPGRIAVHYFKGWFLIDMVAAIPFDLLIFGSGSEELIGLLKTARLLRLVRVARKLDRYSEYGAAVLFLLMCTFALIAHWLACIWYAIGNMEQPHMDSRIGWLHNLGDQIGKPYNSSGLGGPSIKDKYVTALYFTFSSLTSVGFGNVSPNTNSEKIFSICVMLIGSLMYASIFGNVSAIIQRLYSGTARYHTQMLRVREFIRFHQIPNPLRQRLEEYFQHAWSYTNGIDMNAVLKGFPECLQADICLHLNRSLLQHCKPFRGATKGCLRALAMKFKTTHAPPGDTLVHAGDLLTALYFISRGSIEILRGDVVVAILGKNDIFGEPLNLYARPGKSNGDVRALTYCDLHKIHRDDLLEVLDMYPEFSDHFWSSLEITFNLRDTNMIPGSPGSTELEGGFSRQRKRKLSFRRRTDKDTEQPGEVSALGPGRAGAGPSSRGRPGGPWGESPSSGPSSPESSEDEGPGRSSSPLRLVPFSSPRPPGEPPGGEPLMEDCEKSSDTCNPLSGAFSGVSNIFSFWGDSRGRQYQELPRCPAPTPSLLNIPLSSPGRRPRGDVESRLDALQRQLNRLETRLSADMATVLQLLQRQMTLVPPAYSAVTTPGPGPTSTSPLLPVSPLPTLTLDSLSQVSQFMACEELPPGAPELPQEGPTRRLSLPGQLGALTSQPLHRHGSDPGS

**Q.** Which “hERG current change (%, negative = inhibition) at 1uM” value does the source give for `CCN(CC(=O)Nc1ccc(NC(C)=O)cc1)C(=O)c1sc2nc3n(c(=O)c2c1C)CCC3` here?
**A.** 10.2%

**Q.** `Cc1ccc(C(=O)N/C(=C\c2ccc(-c3cccc([N+](=O)[O-])c3)o2)C(=O)NCCCN2CCOCC2)cc1` was tested. Which “hERG current change (%, negative = inhibition) at 1uM” value did it give?
**A.** -74.7%

**Q.** With `O=C(COC(=O)c1c[nH]c2ccccc12)Nc1ccc(F)cc1` as the molecule, how does the “hERG current change (%, negative = inhibition) at 1uM” value read?
**A.** -1.51%

**Q.** For `CC(C)Oc1ccc(CNC(=O)C2CCN(C(=O)N3CCOc4ccccc43)CC2)cc1`, which “hERG current change (%, negative = inhibition) at 1uM” value is on record?
**A.** 6.25%

**Q.** Which “hERG current change (%, negative = inhibition) at 1uM” value does the source give for `CCOc1ccccc1CN1CCN(Cc2ccc(C)o2)CC1CCO` (centres unmarked) here?
**A.** -9.63%

**Q.** With `COc1ccc(-n2nnnc2SCC(=O)Nc2nnc(C)s2)cc1OC` as the molecule, how does the “hERG current change (%, negative = inhibition) at 1uM” value read?
**A.** -7.62%

**Q.** Which “hERG current change (%, negative = inhibition) at 1uM” value does the source give for `COc1ccc(C(CCN2CCOCC2)c2c(OC)cc(OC)c3c(C)cc(=O)oc23)cc1` (centres unmarked) here?
**A.** -32.6%

**Q.** How did the “hERG current change (%, negative = inhibition) at 1uM” value turn out when `O=C(NCCc1ccccc1)C1CCC(=O)N(Cc2ccc(Cl)cc2)C1` (centres unmarked) was run?
**A.** 5.85%

**Q.** Which “hERG current change (%, negative = inhibition) at 1uM” value does the source give for `CCCCCCOc1ccc(CN2CCN(C)CC2)cc1` here?
**A.** -0.56%

**Q.** `O=C(C1CCCN(S(=O)(=O)c2ccccc2)C1)N1CCN(c2ccccc2)CC1` (centres unmarked) was tested. Which “hERG current change (%, negative = inhibition) at 1uM” value did it give?
**A.** -12.7%

**Q.** How did the “hERG current change (%, negative = inhibition) at 1uM” value turn out when `COc1ccc(CCNC(=O)c2cc3c(=O)n4ccccc4nc3n(CC3CCCO3)c2=N)cc1OC` (centres unmarked) was run?
**A.** -90.3%

**Q.** How did the “hERG current change (%, negative = inhibition) at 1uM” value turn out when `COc1ccc(N2CCN(CCCNC(=O)CN3CCN(Cc4ccccc4C)C3=O)CC2)cc1` was run?
**A.** -16.7%

**Q.** `N#Cc1ccc(-c2ccc(OCC(O)CN3CCOCC3)cc2)cc1` (centres unmarked) was tested. Which “hERG current change (%, negative = inhibition) at 1uM” value did it give?
**A.** 7.69%

**Q.** `COc1cc(CN2CCN(c3cccc(C)c3C)CC2)cc(OC)c1O` was tested. Which “hERG current change (%, negative = inhibition) at 1uM” value did it give?
**A.** -20.4%

**Q.** How did the “hERG current change (%, negative = inhibition) at 1uM” value turn out when `CN(C)CCCN(C(=O)CCc1ccccc1)c1nc2ccc(F)cc2s1.Cl` was run?
**A.** -24.8%

**Q.** How did the “hERG current change (%, negative = inhibition) at 1uM” value turn out when `Cc1cccc(Cn2c(SCCN3CCCCC3)nc3c2c(=O)[nH]c(=O)n3C)c1` was run?
**A.** -80.7%

**Q.** How did the “hERG current change (%, negative = inhibition) at 1uM” value turn out when `CCCc1cc(C(=O)Nc2ccc(Cl)cn2)cs1` was run?
**A.** 9.72%

**Q.** How did the “hERG current change (%, negative = inhibition) at 1uM” value turn out when `COc1ccc(S(=O)(=O)N(CC(=O)NCc2cccnc2)Cc2ccccc2)cc1` was run?
**A.** -51.2%

**Q.** `Cc1ccc(S(=O)(=O)N2CCN(C(=O)CCC(=O)N3CCc4ccccc43)CC2)cc1` was tested. Which “hERG current change (%, negative = inhibition) at 1uM” value did it give?
**A.** 3.11%

**Q.** `Nc1nc(N2CCCCC2)nc(N(c2ccccc2)c2ccccc2)n1` was tested. Which “hERG current change (%, negative = inhibition) at 1uM” value did it give?
**A.** 15.2%

**Q.** Which “hERG current change (%, negative = inhibition) at 1uM” value does the source give for `O=C(Nc1ccccc1N1CCCC1)c1ccc([N+](=O)[O-])o1` here?
**A.** 1.03%

**Q.** Which “hERG current change (%, negative = inhibition) at 1uM” value does the source give for `O=C(Nc1ccc2nc3n(c(=O)c2c1)CCCCC3)c1ccccc1[N+](=O)[O-]` here?
**A.** 14.6%

**Q.** Which “hERG current change (%, negative = inhibition) at 1uM” value does the source give for `CC(C)OC(=O)COc1cc(O)c2c(=O)cc(-c3ccccc3)oc2c1` here?
**A.** 10.8%

**Q.** Which “hERG current change (%, negative = inhibition) at 1uM” value does the source give for `CC(C)(C)NC(=S)N/N=C\c1ccc(-c2ccc([N+](=O)[O-])cc2)o1` here?
**A.** 13.3%

**Q.** How did the “hERG current change (%, negative = inhibition) at 1uM” value turn out when `CCc1ccc2[nH]c(=O)c(CN(CCN(CC)CC)C(=O)Nc3ccccc3OC)cc2c1` was run?
**A.** -50.7%

**Q.** With `CCc1cc(CNC(=O)c2ccc(OC3CCN(CCc4ccccc4)CC3)cc2)on1` as the molecule, how does the “hERG current change (%, negative = inhibition) at 1uM” value read?
**A.** -54.4%

**Q.** Which “hERG current change (%, negative = inhibition) at 1uM” value does the source give for `Cc1ccc(CS(=O)(=O)Cc2ccc(C(=O)N3CCC4(CC3)OCCO4)o2)cc1` here?
**A.** -1.4%

**Q.** How did the “hERG current change (%, negative = inhibition) at 1uM” value turn out when `CCOc1ccc(CCNC(=O)CS(=O)(=O)Cc2nc(-c3ccc(OC)cc3)oc2C)cc1` was run?
**A.** -0.117%

**Q.** With `CCOc1ccc(S(=O)(=O)NCC2CCCO2)c2ccccc12` (centres unmarked) as the molecule, how does the “hERG current change (%, negative = inhibition) at 1uM” value read?
**A.** 4.4%

**Q.** With `CCOC(=O)C1(Cc2ccc(Cl)cc2)CCN(Cc2cn(CC)nc2C)CC1` as the molecule, how does the “hERG current change (%, negative = inhibition) at 1uM” value read?
**A.** -28.5%

**Q.** For `O=C(CSc1nc(-c2ccc(F)cc2)cs1)N1CCN(C(=O)c2ccco2)CC1`, which “hERG current change (%, negative = inhibition) at 1uM” value is on record?
**A.** -43.2%

**Q.** Which “hERG current change (%, negative = inhibition) at 1uM” value does the source give for `O=C(CN1CCN(C(C(=O)Nc2ccc(F)cc2)c2ccccc2)CC1)NC1CC1` (centres unmarked) here?
**A.** -2.24%

**Q.** `O=CN1CCCN(C(=O)CC2C(=O)NCCN2Cc2cccc(Oc3ccccc3)c2)CC1` (centres unmarked) was tested. Which “hERG current change (%, negative = inhibition) at 1uM” value did it give?
**A.** -14.6%

**Q.** `COc1ccccc1N1CCN(Cc2nc(N)nc(Nc3ccccc3)n2)CC1` was tested. Which “hERG current change (%, negative = inhibition) at 1uM” value did it give?
**A.** -33.8%

**Q.** For `COc1cccc(N2CC(O)=C(c3nc4ccccc4c(=O)[nH]3)C2=N)c1`, which “hERG current change (%, negative = inhibition) at 1uM” value is on record?
**A.** 6.93%

**Q.** With `OCCNc1c2c(nc3ccccc13)CCCC2` as the molecule, how does the “hERG current change (%, negative = inhibition) at 1uM” value read?
**A.** -15.9%

**Q.** How did the “hERG current change (%, negative = inhibition) at 1uM” value turn out when `O=C(NCc1ccco1)c1c2c(nc3ccccc13)CCC2` was run?
**A.** 3.32%

**Q.** For `COc1ccc(C)cc1S(=O)(=O)N(CC(=O)N1CCCC1)c1ccccc1`, which “hERG current change (%, negative = inhibition) at 1uM” value is on record?
**A.** 4.54%

**Q.** For `Nc1c2c(nc3ccn(Cc4ccccc4)c(=O)c13)CCC2`, which “hERG current change (%, negative = inhibition) at 1uM” value is on record?
**A.** -59%

**Q.** How did the “hERG current change (%, negative = inhibition) at 1uM” value turn out when `Cc1ccc(C(=O)/C=C\NCc2ccccc2)cc1` was run?
**A.** 7.27%

**Q.** Which “hERG current change (%, negative = inhibition) at 1uM” value does the source give for `CC1CCN(CCc2nc3cc(NC(=O)COc4ccccc4)ccc3n2C)CC1` here?
**A.** -33.9%

**Q.** Which “hERG current change (%, negative = inhibition) at 1uM” value does the source give for `COc1ccc(CC2(CO)CCN(C(C)Cc3ccc(Cl)cc3)CC2)cc1` (centres unmarked) here?
**A.** -80%

**Q.** For `CC(=O)NC(NC(C)=O)c1ccc(Br)cc1`, which “hERG current change (%, negative = inhibition) at 1uM” value is on record?
**A.** -1.9%

**Q.** `CN1CCN(c2ccccc2NC(=O)c2cccc([N+](=O)[O-])c2)CC1` was tested. Which “hERG current change (%, negative = inhibition) at 1uM” value did it give?
**A.** -67.1%
